A selection: hits, their analogues and other compounds. The true share with any hit is near 8.8%.
HT1080NT lethal = kills 2HG-producing HT-1080-NT fibrosarcoma cells. HT-1080-NT fibrosarcoma viability, CellTiter-Glo ATP luminescence, 48 h. Potency, µM (titrated, usually from 46.1 µM), most hits filed as cytotoxic. hit rate 1.6% among 360,000. AID 686970;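 further: NT is the 2HG producing partner of a matched IDH1 knockdown line; nearly all actives have a fitted effect of over 55% in size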
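Viability of the 2HG-overproducing fibrosarcoma line after 48 hours of compound exposure at 37 degrees C was determined by luminescence with CellTiter-Glo, and concentration-effect curves were then fitted and categorized.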
KB-3-1 cytotox = KB-3-1 parental cell cytotoxicity | KB-3-1 viability, CellTiter-Glo ATP luminescence, 72 h | Potency, µM (top dose mostly 46.1 µM), usual class: cytotoxic | hit rate 1.4% among 400,000 | AID 1347075; further: nearly all actives have a fitted effect of over 60% in size
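72 h, 37 °C compound treatment of KB-3-1 parental cells; CellTiter-Glo added, 10 min, luminescence read. Data corrected against DMSO-only plates and normalized before curve fitting.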
HT1080 IDH1KD tx = kills HT-1080 cells with IDH1 knockdown; hit rate 2% among 360,000; HT-1080 IDH1 knockdown viability, ATP luminescence, 48 h; Potency, µM (top dose mostly 46.1 µM), actives largely listed as cytotoxic
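% activity derives from luminescence (CellTiter-Glo), normalised to DMSO and no-cell wells. HT-1080-IDH1KD cells, 750/well, had 48 h compound exposure at 37 °C.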
KB-V1 cytotox = KB-V1 MDR subline cytotoxicity; KB-V1 MDR cells viability, CellTiter-Glo, 72 h; Potency, µM (doses to about 46.1 µM), actives largely listed as cytotoxic; hit rate 3.4% among 400,000; further: nearly all actives have a fitted effect of over 60% in size
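Cytotoxicity toward P-gp-expressing KB-V1 cells was determined as loss of CellTiter-Glo luminescence after 72 h at 37 degrees C. Compounds were tested in quantitative HTS format across a concentration range, with curves fitted to normalized data.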
IL1B secr inh = blocks inflammasome-driven IL-1 beta release | hit rate 4.7% among 360,000 | THP-1 LPS/ATP IL-1B secretion, AlphaLISA, 16 h; hits give low values | activity change, % at 57.5 µM; in the data active means activity change below about -50%; inconclusive means mostly about -30% to -49%
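THP-1 cells pretreated 1 hr with compounds (up to 57.5 uM final), then stimulated with LPS (250 ng/mL final) plus ATP (1.25 mM final); secreted IL-1B measured by AlphaLISA after 16 hr, decreased signal indicating inhibition.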
Numbers stand for hits; – = inactive; ? = inconclusive; · = no result given; [ ] = another dose, or the depositor's remark. Unless noted, the call rests on the fitted dose curve; in most records, active means well fitted curve in the direction sought with a large enough effect; inconclusive means small, poorly fitted or top-dose-only effect, or another doubt; inactive means no such curve, though single readings can be large; an effect the other way counts as inactive or inconclusive.

SMILES | HT1080NT lethal | KB-3-1 cytotox | HT1080 IDH1KD tx | KB-V1 cytotox | IL1B secr inh
Cc1cc(C(=O)N/N=C/c2cc([N+](=O)[O-])ccc2O)c2ccccc2n1 | ? | – | ? | ? | –
COc1ccc(-c2nc(=S)c3ccc4ccccc4c3[nH]2)cc1 | – | – | – | – | –
CC1C(=O)N(Cc2cn(CCC3OCCCO3)nn2)CCS(=O)(=O)N1Cc1ccc(-c2ccc(Cl)c(Cl)c2)cc1 (stereo unspecified) | ? | ? | 20.6µM | ? | –
C#Cc1ccc(C(=O)Nc2ccc(N3CCC(C)CC3)c(C(N)=O)c2)cc1 | – | – | – | – | –
COc1ccc2[nH]c(=O)c(CN(CC3CCCO3)C(=O)Nc3ccccc3OC)cc2c1 (stereo unspecified) | ? | ? | ? | ? | -62
Cc1cccc(C)c1NC(=O)CN(C)C(=O)C1CCN(c2ncnc3sc(C)c(C)c23)CC1 | – | – | – | ? | –
Cc1ccc(C(=O)C[n+]2cc(-c3ccc(C)cc3)n3c2CCCCC3)cc1 | 13µM | 0.92µM | 18µM | – | -96
COc1ccc(OC)c(CCNC(=O)Cn2nc(C)c3c(C)n(-c4ccc(C)cc4)nc3c2=O)c1 | – | ? | – | 8.2µM | -67.2
NC(=O)CSc1nnc(-c2cccs2)n1Cc1ccco1 | – | – | – | ? | –
C=CC[C@H](CC(=O)NCCO)C(=O)NC[C@@H](OC(=O)[C@H](CC=C)CC(=O)OC(C)(C)C)c1ccccc1 | – | – | – | – | –
CCOC(=O)c1ccc(N2C(=O)c3n[nH]c(C)c3C2c2ccc(OC)cc2OC)cc1 (stereo unspecified) | – | ? | – | ? | -58
COc1cccc(CNCCO)c1OCc1ccccc1Cl | – | – | – | – | –
COc1cc(O)c(C(CC(=O)N2CCCCC2)c2ccc3c(c2)OCO3)c(OC)c1 (stereo unspecified) | – | – | – | – | –
CC1CCCC(NC(=O)COC(=O)[C@@H](NC(=O)c2ccco2)C(C)C)C1C (stereo partly specified) | – | – | – | – | –
O=C(Nc1cccn(Cc2c(Cl)cccc2Cl)c1=O)c1ccccc1Cl | – | ? | – | 5.8µM | ?
CCOc1ccccc1OCC(=O)NNC(=O)Cn1cnc2c1c(=O)n(C)c(=O)n2C | – | – | – | – | –
Cc1ccc(S(=O)(=O)CCC(=O)c2cccc([N+](=O)[O-])c2)cc1 | ? | – | 6.51µM | – | -98.0
CC(C)(C)c1ccc(CC(=O)N2CCC2(C)C(=O)NS(=O)(=O)c2ccccc2)cc1 (stereo unspecified) | – | – | – | – | -74
CCC(=O)Nc1ccc2nc3c(=O)n(C)c(=O)n(C)c3nc2c1 | · | – | · | – | ·
CC(=O)N1CCN(c2ccc(NCc3ccc(Br)o3)cc2)CC1 | · | – | · | – | ·
CN(C)c1ccc(NC(=O)Nc2nc(C(N)C3CCCCC3)cs2)cc1 (stereo unspecified) | ? | – | ? | – | -60
CN(C)CC/C=C1\c2cc(F)ccc2CSc2ccccc21 | – | – | – | 21µM | -57
CCn1nc(-c2ccc(C)cc2)nc2c(=O)n(C)c(=O)nc1-2 | · | – | · | – | ·
COc1ccc(S(=O)(=O)NCCc2csc(-c3cccc(F)c3)n2)cc1OC | · | – | · | – | ·
CCCn1c(N)c(C(=O)CSc2nnc(-c3ccoc3C)n2C)c(=O)n(C)c1=O | –[9.24 µM] | – | – | – | –
SMILES | HT1080NT lethal | KB-3-1 cytotox | HT1080 IDH1KD tx | KB-V1 cytotox | IL1B secr inh
COc1ccc(/C=C2/SC(=O)N(CCNC(=O)C3CCCN3C(=O)c3cccs3)C2=O)cc1 (stereo unspecified) | – | – | – | – | -149
CCN(CC)C(=O)c1cccc(NC(=O)c2ccccc2OCc2c(C)noc2C)c1 | – | – | – | – | –
Clc1cccc(/C(Cc2nc3ccccc3[nH]2)=N\Nc2ccccc2)c1 | ? | – | ? | – | -78.2
COc1ccc(OC)c(C2C3=C(COC3=O)Nc3cc4c(cc32)OCO4)c1 (stereo unspecified) | 0.651µM | 0.058µM | 0.517µM | 1.16µM | –
Cc1cc(Cl)c(OCCCNC2CCCC2)c(Br)c1 | ? | – | 21µM | ? | -73
CC(C)c1nn2c(=O)cc(COC(=O)c3ccco3)nc2s1 | · | – | · | ? | ·
COc1ccc(N/C=C/C(=O)c2cc(OC)c(OC)c(OC)c2)cc1 | 1.16µM | 3.66µM | 1.3µM | ? | –
Cc1ccc(S(=O)(=O)N2CCCCC2CCNC(=O)C(=O)NCc2ccncc2)cc1 (stereo unspecified) | – | – | – | ? | –
Cc1nn(Cc2ccccc2)c(Cl)c1/C=N/NC(=O)CNc1cccc(C(F)(F)F)c1 | – | – | – | 9.2µM | –
COc1cc(-c2cnc3c(NC=O)cc(-c4ccc(S(C)(=O)=O)cc4)cn23)cc(OC)c1OC | ? | ? | ? | – | –
CCO[C@@H]1OC(C(=O)NCc2ccccc2)=C[C@H](c2ccc(C(F)(F)F)cc2)[C@H]1CCCO | – | – | ? | – | -57.1
CCOc1ccc2[nH]c3c(N4CCN(c5ccccn5)CC4)ncnc3c2c1 | ? | ? | ? | – | -77
CC(C)Oc1ccc(C(=O)N(Cc2ccc(N(C)C)cc2)C2CCS(=O)(=O)C2)cc1 (stereo unspecified) | · | – | · | – | ·
CC(CN1CCCCC1)OC(=O)c1ccc(Cl)cc1 (stereo unspecified) | – | – | – | – | –
CCCN1CCN(C(=O)C2CCN(S(=O)(=O)c3c(C)noc3/C=C/c3ccc(C)cc3)CC2)CC1 | 16.4µM | 25.9µM | ? | ? | ?
Cc1cccc(S(=O)(=O)NC(=O)C2(C)CCN2C(=O)CCC2CCCC2)c1 (stereo unspecified) | – | – | – | – | –
CCOc1ccc(CCNC(=O)c2[nH]c(C)c(C(C)=O)c2C)cc1OCC | – | – | – | 18.4µM | –
CC/C(=N/NC(=O)c1ccc(Br)o1)c1ccc(Cl)cc1 | – | – | – | 15µM | –
C[C@@H]1CC=C[C@H]2[C@H]1C(=O)N(Cc1ccccc1)[C@H]2c1ccc2ccccc2c1Br | – | ? | – | ? | -75.5
COc1cccc(C(=O)Nc2ccc(-n3nncc3-c3ccccc3)cc2)c1OC | · | – | · | – | ·
O=C(O)/C=C\C(=O)Nc1ccccc1C#Cc1ccccc1 | – | – | – | – | -62
COc1cc(-c2coc3c(C(=O)NCc4ccc(N(C)C)cc4)cccc23)ccc1O | ? | – | ? | – | -53.1
O=C(NCCc1ccc(Cl)cc1)C1CCN(c2ncccn2)CC1 | – | – | – | – | –
COc1cc(OC)c(-c2nc3cnccc3n2C)cc1OC | –[9.24 µM] | – | – | – | –
Cc1ccc(C(=O)N/N=C2\CCc3ccccc32)c(C)c1 | – | – | – | 23.1µM | –
Cc1ccc(NC(=S)NNC(=O)c2c([N+](=O)[O-])c(C)nn2C)cc1 | 5.62µM | – | 5.01µM | – | –
Cc1cc(C(=O)CSc2nc(N)cc(=O)[nH]2)c(C)n1CCc1ccc(F)cc1 | – | ? | 26µM | – | –
COc1cccc(NCc2cccn2-c2nnc(N3CCC(C)CC3)s2)c1 | · | – | · | ? | ·

Screening results deposited in PubChem by National Center for Advancing Translational Sciences (NCATS).
